IL-1B inflam inh = qHTS for Inhibitors of Inflammasome Signaling: IL-1-beta AlphaLISA Primary Screen. AID 743279, 2014. activity change, % at 57.5 µM. THP-1 LPS/ATP IL-1B secretion, AlphaLISA, 16 h; stronger effect = lower value. 360,000 tested, 4.7% active; in the data active means activity change below about -50%; inconclusive means mostly about -30% to -49%
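THP-1 cells pretreated 1 hr with compounds (up to 57.5 uM final), then stimulated with LPS (250 ng/mL final) plus ATP (1.25 mM final); secreted IL-1B measured by AlphaLISA after 16 hr, decreased signal indicating inhibition.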
VP16 counter = VP16 counterscreen qHTS for inhibitors of ROR gamma transcriptional activity | Drosophila S2 Gal4-VP16 UAS-luciferase, luminescence, 20 h | Potency, µM (top dose mostly 53.6 µM), most hits filed as inhibitors | 310,000 tested, 3.5% active;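 further: Gal4-VP16 expression switched on by copper sulfate through the metallothionein promoter; nearly all actives have a fitted effect of over 50% in size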
LDHA block = qHTS assay for inhibitors of human lactate dehydrogenase; purified LDHA, NADH/diaphorase-resazurin fluorescence; stronger effect = lower value; L-lactate dehydrogenase A chain (Homo sapiens), P00338; activity change, % (values are at about 110 or 230 µM); 480,000 tested, 0.15% active; in the data active means activity change below about -30%; inconclusive means mostly about -25% to -30%
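Enzyme activity of human lactate dehydrogenase 5 (2 nM; 0.06 mM NADH, 0.2 mM pyruvate, 5 min, RT) is measured via a resazurin/diaphorase fluorescence readout of residual NADH.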
DT40 TDP1 no CPT = qHTS for Inhibitors of human tyrosyl-DNA phosphodiesterase 1 (TDP1): qHTS in cells in absence of CPT | DT40 Tdp1-/- hTDP1 cells, no CPT, ATP luminescence, 48 h | Potency, µM (top dose mostly 46.2 µM), most hits filed as inhibitors | 420,000 tested, 15% active | AID 686978, 2013; further: nearly all actives have a fitted effect of over 55% in size
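Readout: luminescence from CellTiter-Glo after 30 min in the dark at RT. Cells: DT40 Tdp1-/- with stable hTDP1, 400/well. Exposure: compounds alone, ≥48 hr, 37 °C.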
TDP1 cell CPT = qHTS for Inhibitors of human tyrosyl-DNA phosphodiesterase 1 (TDP1): qHTS in cells in presence of CPT | chicken DT40 Tdp1-/-;hTDP1 cells + 20 nM CPT, ATP luminescence, 48 h | Potency, µM (highest dose often 46.2 µM), actives largely listed as inhibitors | 420,000 tested, 12% active | AID 686979, 2013; further: nearly all actives have a fitted effect of over 55% in size
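Chicken DT40 Tdp1-/- cells stably complemented with human TDP1 were seeded at 400 cells/well in medium containing 20 nM camptothecin, exposed to pin-transferred compounds, and grown at 37 °C for at least 48 hr. Viability was read as ATP luminescence.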
RORgamma inh = qHTS for inhibitors of ROR gamma transcriptional activity; Nuclear receptor ROR-gamma (Mus musculus), P51450; Drosophila S2 Gal4-RORgamma UAS-luciferase reporter, 20 h; 310,000 tested, 5.4% active; Potency, µM (series often up to 53.6 µM), usual class: inhibitors; further: nearly all actives have a fitted effect of over 60% in size
Target sequence (P51450 whole entry, looked up, the tested form may be a part): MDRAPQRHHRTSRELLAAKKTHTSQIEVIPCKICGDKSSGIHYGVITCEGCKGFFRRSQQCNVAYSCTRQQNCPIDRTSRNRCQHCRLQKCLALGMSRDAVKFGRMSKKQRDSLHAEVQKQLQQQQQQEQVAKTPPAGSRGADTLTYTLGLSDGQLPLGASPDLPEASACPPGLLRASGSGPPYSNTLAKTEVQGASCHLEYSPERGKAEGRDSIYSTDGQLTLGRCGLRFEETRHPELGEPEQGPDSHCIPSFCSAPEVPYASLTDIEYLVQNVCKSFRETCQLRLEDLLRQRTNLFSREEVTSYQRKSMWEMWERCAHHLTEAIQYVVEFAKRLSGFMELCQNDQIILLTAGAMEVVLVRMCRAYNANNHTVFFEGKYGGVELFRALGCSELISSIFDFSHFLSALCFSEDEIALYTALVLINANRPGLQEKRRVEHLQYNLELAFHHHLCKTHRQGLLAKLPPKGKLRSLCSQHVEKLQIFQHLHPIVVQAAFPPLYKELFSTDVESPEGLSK
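Stable Schneider cell line, Gal4 DNA-binding domain fused to ROR gamma, UAS-luciferase. Cmpd 1 hr RT → CuSO4 700 uM final → 20 hr RT → luciferase reagent 10 min → luminescence.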
A number is an active result; - = inactive; ? = inconclusive; . = no result shown; ! = repeats disagree; [ ] = remark or other dose. Compounds with a hit are over-represented: about 18% of the library has one in this group of screens. Unless noted, the call rests on the fitted dose curve; in most records, active means well fitted curve in the direction sought with a large enough effect; inconclusive means small, poorly fitted or top-dose-only effect, or another doubt; inactive means no such curve, though single readings can be large; an effect the other way counts as inactive or inconclusive.

SMILES | IL-1B inflam inh | VP16 counter | LDHA block | DT40 TDP1 no CPT | TDP1 cell CPT | RORgamma inh
CCOC(=O)c1ccc(NC2=CC(c3ccc(O)c(OCC)c3)N(c3ccc(C(=O)OCC)cc3)C2=O)cc1 (stereo unspecified) | . | . | - | 13µM | 13µM | .
Oc1ccccc1N=Cc1sc2ccccc2c1Cl | - | ? | - | 18.4µM | ? | -
CC(=O)c1ccc(NS(=O)(=O)c2cc(-c3nc(-c4ccc(Cl)cc4)no3)sc2C)cc1 | . | . | - | . | . | .
CS(=O)(=O)N1CCN(C(=O)c2cc(-c3ccccc3)nc3ccccc23)CC1 | - | - | - | - | ? | -
COc1cc(C)ccc1OCCCCNCc1ccccc1 | - | - | - | ? | - | -
Cc1cc2cc(NS(=O)(=O)c3cc(F)ccc3F)ccc2[nH]1 | . | . | - | . | . | .
CCOc1ccccc1NC(=O)c1cn(C2CCCC2)c(=O)c2c1c1ccccc1n2C | . | . | - | 9.2µM | 13µM | .
Cc1ccc(Cl)cc1N1CCN(C(=O)c2cccn2-c2nnc(N3CCCCC3)s2)CC1 | . | . | - | 13µM | 18µM | .
O=C1[C@@H]2[C@@H](CN3CN(c4ccccc4)N=C(c4ccccc4)[C@@]23c2ccccc2)C(=O)N1c1ccccc1 | - | . | - | 13µM | 5.8µM | .
Cc1cc(C(=O)N/N=C/c2cc(Br)ccc2OC(=O)c2ccccc2Cl)n[nH]1 | - | ? | - | 4.6µM | 5.8µM | 14µM
Cc1ccc(C(=O)NCc2ccc3c(c2)OCO3)c(Cl)c1 | - | . | - | - | - | .
O=C(N[C@H]1C/C=C\C[C@@H](CC(=O)N(CCO)Cc2ccccc2)C(=O)N2CCC[C@@H]2COC1=O)OCC1c2ccccc2-c2ccccc21 | - | . | - | 6.5µM | 8.2µM | .
Cn1c(=O)c2c([nH]c(=O)n2Cc2ccccc2F)n(C)c1=O | . | . | - | . | . | .
Cc1ccc(Cl)cc1Nc1nn2c(=O)c3ccc(C(=O)NC(C)c4ccccc4)cc3nc2s1 (stereo unspecified) | . | . | - | 3.26µM | 6.51µM | .
Cc1nnc(SCC(=O)N2CCN(S(=O)(=O)c3ccccc3)CC2)s1 | - | - | - | - | - | -
O=C(N/N=C/c1c(O)ccc2ccccc12)c1cccnc1 | - | 13µM | - | 1µM | 1.2µM | 10µM
CCCCNc1nc(-c2ccc3c(c2)CC(C)N3S(C)(=O)=O)cs1 (stereo unspecified) | . | . | - | . | . | .
O=[N+]([O-])c1ccc(S(=O)(=O)NCCS(=O)(=O)N2CCN(c3ccccc3)CC2)cc1 | - | - | - | 16.4µM | ? | -
COc1ccc(-c2oc3ccc(N4CCOCC4)cc3c2C#Cc2ccc(N)cc2)cc1 | - | . | - | 6.51µM | 7.31µM | .
C=CCOc1ccc(NC(=O)CC)cc1 | . | . | - | . | . | .
CC(C)(C)NC(=S)NCc1ccco1 | - | - | - | - | - | -
CCn1cc2nc(SCc3cccc(C(F)(F)F)c3)n(Cc3ccc(Cl)cc3)c(=O)c2n1 | . | . | - | 8.2µM | 14.6µM | .
O=C(CCCN1CCC(O)(c2ccc(Br)cc2)CC1)c1ccc(F)cc1 | ? | - | - | ? | ? | -[2.98 µM]
CCc1cc(CNC(=O)c2ccc3nc(Cc4ccc(OC)c(OC)c4)oc3c2)on1 | - | ? | - | ? | 23µM | ?
O=c1c2cc([N+](=O)[O-])ccc2sn1-c1ccccc1 | - | . | - | 2.91µM | 4.61µM | .
SMILES | IL-1B inflam inh | VP16 counter | LDHA block | DT40 TDP1 no CPT | TDP1 cell CPT | RORgamma inh
COc1ccc(-c2c(C)c3cc(OS(=O)(=O)c4ccccc4)ccc3oc2=O)cc1OC | . | . | - | . | . | .
COCCN(CCOC)c1nc(-c2ccc([N+](=O)[O-])cc2)nc2ccccc12 | - | - | - | 6.5µM | 0.58µM | ?
O=C(NN=C1CCCC1)c1[nH]c2ccc(Br)cc2c1-c1ccccc1 | ? | ? | - | ? | ? | 11.2µM
CC(CCc1ccccc1)NC(=O)CSc1n[nH]c(-c2ccc(F)cc2)n1 (stereo unspecified) | . | . | - | 23µM | ? | .
O=C(/C=C/c1ccccc1)c1ccc2cccc3c2c1CC3 | . | . | - | . | . | .
CCN1CCN(CCCNC(=O)c2ccc3c(c2)N(Cc2ccccc2)CCS3)CC1 | - | - | - | ? | 23µM | -
C=CCNC(=S)N/N=C(\C)c1cccc(OC)c1 | -77 | 0.89µM | - | 2.1µM | 1.2µM | 0.79µM
CC(C)c1ccc(CN(C)C(C)C(=O)NCc2cccs2)cc1 (stereo unspecified) | . | . | - | . | . | .
Cc1c(Cc2ccc3c(c2)OCO3)sc(NC(=O)c2ccccc2)c1C(N)=O | - | - | - | ? | - | -
CCOc1cc(-c2ccc(OC(=O)c3ccccc3F)cc2)cc(=O)c2c(C)oc(C)c12 | . | . | - | 13µM | 13µM | .
CCOC(=O)c1c(C)[nH]c(NC(=O)Nc2ccc(-c3ccccc3)cc2)c1C | . | . | - | . | . | .
CCOC(=O)Nc1ccc2nc(-c3cscn3)[nH]c2c1 | - | . | - | 5.8µM | 6.5µM | .
COc1ccc(N2CCN(C(=O)c3nc(SC)ncc3Cl)CC2)cc1 | . | . | - | ? | - | .
CC(C)Cc1nc(NCc2cccnc2)c(C#N)c2c1CCCC2 | . | . | - | . | . | .
CCC(=O)c1ccc(OCC(=O)OCC(=O)c2cc(C)n(CC3CCCO3)c2C)cc1 (stereo unspecified) | - | . | - | - | - | .
CCOC(=O)C1=C(CN2CCN(c3ccc(Cl)cc3)CC2)NC(=O)NC1c1ccc(OC)cc1 (stereo unspecified) | . | . | - | 26µM | 21µM | .
COc1cc(C(=O)NNC(=S)NC(=O)/C=C/c2ccccc2)cc(OC)c1OC | - | 4µM | - | ? | 16µM | 2.8µM
C#CCNC(=O)CN1CCC(CN2CCCCCC2)CC1 | . | . | - | . | . | .
COCOCCn1cc(CN2CCS(=O)(=O)N(Cc3ccc(-c4ccc(F)cc4)cc3)C(CC(C)C)C2=O)nn1 (stereo unspecified) | - | . | - | 15µM | 26µM | .
O=S(=O)(Cc1ccc(Cl)cc1)N1CCN(Cc2ccc3c(c2)OCO3)CC1 | - | - | - | - | - | -
CC(C)C(=O)N1N=C(c2cccs2)CC1c1ccc2nccnc2c1 (stereo unspecified) | . | . | - | . | . | .
CCn1c2ccccc2c2cc(NC(=O)c3cccc(OC)c3OC)ccc21 | - | - | - | 4.1µM | 8.2µM | ?

Source: PubChem BioAssay
